# Assay results taken from PubChem BioAssay (NCI).
# The panel holds about 83,000 compounds, 20% with a hit somewhere; the sample as a whole holds those more often.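 The endpoint reported here, percent growth, reads 100 for growth as untreated, 0 for no net growth and -100 for all cells dead.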 Unmarked numbers belong to inactive results. Active and inactive are the calls of the source. The calls were made as follows: active = growth percent below 10; inactive = the rest.
# Key:
# Experiment in all cases: NCI-60 one-dose screen, 48 h (100 = growth as untreated, 0 = no growth, -100 = all killed)
# Settings in all cases: 10 µM unless noted
# NCI-H226 lung = system: NCI-H226 lung
# NCI-H322M lung = system: NCI-H322M lung
# HOP-62 NSCLC = system: HOP-62 NSCLC
# NCI-H460 lung = system: NCI-H460 lung
# HOP-92 NSCLC = system: HOP-92 NSCLC
# NCI-H522 lung = system: NCI-H522 lung
# A549/ATCC NSCLC = system: A549/ATCC NSCLC
# 786-0 renal = system: 786-0 renal
# COLO 205 colon = system: COLO 205 colon
# DU-145 prostate = system: DU-145 prostate
# K-562 leukemia = system: K-562 leukemia
# MALME-3M melanoma = system: MALME-3M melanoma
# MDA-MB-231 breast = system: MDA-MB-231 breast
# RXF 393 renal = system: RXF 393 renal
# SF-268 CNS = system: SF-268 CNS
# SF-295 CNS = system: SF-295 CNS
# SF-539 CNS = system: SF-539 CNS
# UACC-257 melanoma = system: UACC-257 melanoma
# M14 melanoma = system: M14 melanoma
SMILES,growth (NCI-H226 lung),growth (NCI-H322M lung),growth (HOP-62 NSCLC),growth (NCI-H460 lung),growth (HOP-92 NSCLC),growth (NCI-H522 lung),growth (A549/ATCC NSCLC),growth (786-0 renal),growth (COLO 205 colon),growth (DU-145 prostate),growth (K-562 leukemia),growth (MALME-3M melanoma),growth (MDA-MB-231 breast),growth (RXF 393 renal),growth (SF-268 CNS),growth (SF-295 CNS),growth (SF-539 CNS),growth (UACC-257 melanoma),growth (M14 melanoma)
C=CC(=O)NCc1ccc(Nc2nccc(-c3ccc(N4CCCC4)c(C#N)c3)n2)cc1,39.9%,41%,17.1%,23.3%,36.8%,19.2%,19.2%,17.6%,31.4%,46.3%,21%,44.9%,75.6%,-1.91% (active),49.7%,22.9%,28%,39.8%,36.1%
COc1ccc(-c2nnc3n(C)c(=O)c4ccccc4n23)cc1N,70.1%,39.5%,23.3%,13.6%,49.9%,18.8%,28.6%,23%,-22.2% (active),33.3%,12.1%,51.9%,41%,-10.5% (active),55.8%,10.7%,-5.87% (active),49.8%,13.6%
O=C(NCCCCNC(=O)OCc1ccc2c(Cl)cc(Cl)c(O)c2n1)OCc1ccc2c(Cl)cc(Cl)c(O)c2n1,8.33% (active),34.3%,9.48% (active),2.78% (active),48.5%,-2.86% (active),14.8%,70.7%,96.3%,1.77% (active),11.6%,43%,25.1%,27%,31.3%,22.8%,-13.7% (active),23.8%,12.4%
O=C(Nc1ncc(Cc2ccc(Cl)c(C(F)(F)F)c2)s1)c1ccc2nnsc2c1,66.5%,69.2%,51.5%,27.2%,64.9%,,40.7%,53.2%,57.3%,53.7%,24.7%,48.7%,67.4%,75.6%,50.7%,20%,5.13% (active),64.9%,32.2%
O=C(c1ccc(Cl)cc1)N1CCN(c2ccnc3cc(Cl)ccc23)CC1,87.3%,96.5%,102%,,83.7%,56.5%,,93.5%,101%,112%,77.1%,84.4%,89.1%,77.5%,100%,95.8%,100%,91%,98%
O=C(CCCCCCN1CC(=O)N2[C@H](c3cc(Br)cs3)c3[nH]c4ccccc4c3C[C@H]2C1=O)NO,79.9%,38.5%,41.8%,35.1%,18.2%,20.5%,61.1%,76.9%,42.6%,29.1%,10.2%,18.6%,44%,18.7%,66.8%,45.8%,43.3%,27.7%,37.2%
Cc1ccc(Sc2oc(-c3ccc(C)cc3)nc2[P+](c2ccccc2)(c2ccccc2)c2ccccc2)cc1,15.7%,10.3%,9.94% (active),-39.6% (active),-9.3% (active),-38.5% (active),7.74% (active),3.99% (active),-41.5% (active),11.6%,4.98% (active),-41.1% (active),-12.5% (active),-18.8% (active),10.9%,9.9% (active),-5.1% (active),0.818% (active),7.37% (active)
CN(C)CCCC1(c2ccc(F)cc2)OCc2cc(-c3cccc4[nH]ccc34)ccc21 (centres undefined),65.7%,61.5%,16.2%,-23.3% (active),30.6%,28%,28.3%,37%,-64.2% (active),18.9%,-4.22% (active),-91.6% (active),40.8%,37.6%,41%,20%,14%,-5.65% (active),-68.4% (active)
O=C(O)c1ccc(-n2cc(/C=N/Nc3ccc(F)cc3)c(-c3cc4ccccc4oc3=O)n2)cc1,101%,85.4%,84.3%,,81.5%,50.9%,92.9%,74.6%,110%,91.2%,11.6%,79.8%,83.7%,113%,76.8%,72.1%,85.9%,107%,47.3%
CN(C)CCCC1(c2ccc(F)cc2)OCc2cc(-c3cncc4ccccc34)ccc21 (centres undefined),77.2%,51.5%,65%,10.6%,49.5%,42.9%,46.9%,46.8%,16.3%,48.5%,1.06% (active),-85% (active),38.3%,20.1%,49.5%,17.8%,54.9%,-64.5% (active),-56% (active)
O=C(CCC(=O)N/N=C/c1ccccc1O)N/N=C/c1ccccc1O,61.8%,29.3%,36.2%,44.4%,57.1%,51.8%,62.6%,69.7%,35.4%,48.4%,40.4%,62.5%,49%,58.9%,33.2%,89.6%,30%,76%,36.4%
CCN(CC)CCOc1ccc(C(=C(C)c2ccc(Cl)cc2)c2ccc(OCCN(CC)CC)cc2)cc1,103%,-29.9% (active),-61.5% (active),-76.6% (active),6.28% (active),-67.2% (active),-68.9% (active),-97.6% (active),-68.7% (active),-36.4% (active),-37.2% (active),-84.1% (active),-84.9% (active),-73.7% (active),-37.9% (active),-77.6% (active),-92.6% (active),-69.9% (active),-89.8% (active)
